This note sets out measurements from PubChem BioAssay (EPA / NIEHS).

Activity calls are given as the source filed them. Rule for the calls: active = hit-call score of the fitted dose curve at least 0.9, where 1 is the maximum; inactive = score below 0.9.

A word on the AC50: it is the concentration giving half of the maximal activity seen.

Read-out in this experiment: MYC, MYC (gene 4609)
Briefly: LTEA_HepaRG_MYC: Life Technologies and Expression Analysis (LTEA) Assay for MYC using HepaRG (AID 2283518). Conditions: mRNA level, 48 h; actives raise or lower the signal. How it is done: LTEA_HepaRG is a cell based, multiplexed-readout assay that uses HepaRG, a human liver cell line, with measurements taken at 48 hours after chemical dosing on a 96-well plate.LTEA_HepaRG_MYC is one of 102 assay component(s) measured in the LTEA HepaRG cell culture assay. It is a marker of Cell proliferation, survival, death.Data from the assay component LTEA_HepaRG_MYC was analyzed into 1 endpoint. This assay endpoint, LTEA_HepaRG_MYC, was analyzed with bidirectional fitting relative to DMSO as the negative control and baseline of activity. Using a type of inducible reporter, measures of mRNA induction for gain or loss-of-signal activity can be used to understand regulation of transcription factor activity. To generalize the intended target to other relatable targets, this assay endpoint is annotated to the dna binding intended target family, where the subfamily is basic helix-loop-helix leucine zipper.
A total of 1060 chemcials from the ToxCast library were tested in eight-point concentration-response experiments. Cell culture and cytotoxicity assays were conducted at Thermo Fisher Scientific's Custom Services facility (Madison, WI). A single lot of human HepaRG cells (Thermo Fisher Scientific, Frederick, MD) was used for the cell culture experiments. 96-well format collagen type I coated plates of human HepaRG cells were prepared using established methods. Briefly, cryopreserved HepaRG cells were thawed, plated at a density of approximately 100,000 cells/well in HepaRG Thaw, Plate, and General Purpose media (HPRG770, Thermo Fisher Scientific), and incubated for 48 hours. 0.5% DMSO was selected as vehicle control to balance the requisite need of DMSO in HepaRG cultures to maintain differentiation (for example, baseline metabolism, proportions of hepatocytes vs. cholangiocytes), while enabling further hepatic receptor pathway activation (for example, PXR and CAR) in response to chemical exposure. 48 hours after plating, the culture medium was replaced with HepaRG Serum-Free Incudtion Media. Cells were exposed to each test chemical in duplicate and maintained in CO2 incubators for another 48 hours. Chemical plates were thawed to room temperature and 200x concentrations of treatment groups were prepared. 8-point conentration-reponse curves were made with the highest exposure at 100 uM, followed by half-log dilutions, all in 0.5% DMSO. Each test plate contained variouse controls, induction positive controls (1mM phenobarbital), cytotoxicity positive controls ([…] aflatoxin B1), vehicle controls (0.5% DMSO), and total lysis controls (0.5% DMSO). Cell morphology images were taken using an Essen IncuCyte FLR automated microscope, with six 96-well plates imaged in about 24 minutes. Images were captured and exported and JPEG files. Spent culture media was transfered to black-well plates for the LDH assay, and remaining media was sorted at -80 C for later use. Cells were treated with RLT buffer and frozen until shipped for gene expression analysis. Total RNA was isolated from the cell suspension in 75 uL of Buffer RLT (Qiagen, Germantown, MD 20874) by Quintiles/Expression Analysis (Durham, NC) using a custom isolation procedure. Total RNA from each plate well was transferred to a preamplification plate. Fluidigm's 96.96 Dynamic ArrayTM (Fluidigm, Amsterdam, the Netherlands) technology was used for gene expression analyses by quantitative reverse transcription polymerase chain reaction (qRT-PCR, performed by Quintiles/Expression Analysis, Durham, NC)89. Standard TaqManTM Assays (Applied Biosystems/ThermoFisher Scientific, Foster City, CA) were used to assess the expression of 93 genes selected based on their selectivity and sensitivity to important hepatic receptors known to be modulated by environmental chemicals; importance in human hepatocyte functionality; and hepatotoxicity. […]
As to `CCCOC(=O)c1cc(O)c(O)c(O)c1`, the call was inactive.

For the molecule `CC(C)(O)c1ccc(CNC(=O)c2cccnc2Oc2ccc3nonc3c2)cc1`, the call was inactive.

Turning to `Cc1ncc(CO)c(CO)c1O`, the molecule was classed as inactive.

As for `CC/C(=C(/CC)c1ccc(O)cc1)c1ccc(O)cc1`, the result was inactive.

`NC(=O)c1nc(-c2cccc(-c3cc(F)ccc3OCC(F)(F)C(F)(F)F)c2)n[nH]1`: the molecule was called inactive.

Take `CCCCOC(=O)c1ccc(O)cc1`: the call was inactive.

For `OCCO`, the molecule was classed as inactive.

In the case of `O=c1ccc2ccccc2o1`, the molecule was called inactive.

As for `Cc1ccc2oc(CN(Cc3ccccc3)C(=O)Nc3c(F)cc(F)cc3F)c(-c3ccc(Cl)cc3)c2c1`, the half-maximal activity concentration (AC50) is 44.2 µM (active).

For the molecule `O=C1CCC(C2CCCCC2)CC1`, the outcome was inactive.

Turning to `CC[C@@H]1C[C@H](N(Cc2cc(C(F)(F)F)cc(C(F)(F)F)c2)C(C)=O)c2cc(C(F)(F)F)ccc2N1C(=O)OC(C)C`, the call was inactive.

As for `Oc1ccc2ccccc2c1`, the outcome was inactive.

`Cc1cccc2ccccc12`: the result was inactive.

As to `O=C(Nc1ccc(Cl)cc1)Nc1ccc(Cl)c(Cl)c1`, the AC50 is 28.6 µM (active).

On to `Cc1cn([C@H]2C[C@H](N=[N+]=[N-])[C@@H](CO)O2)c(=O)[nH]c1=O`, for which the result was inactive.

Regarding `C[C@]12CC[C@@H]3c4ccc(O)cc4CC[C@H]3[C@@H]1CCC2=O`, the outcome was inactive.

Regarding `CCCCOC(=O)CC(CC(=O)OCCCC)(OC(C)=O)C(=O)OCCCC`, the call was inactive.

Consider `CO[C@H]1/C=C/O[C@@]2(C)Oc3c(C)c(O)c4c(O)c(c(/C=N/N5CCN(C)CC5)c(O)c4c3C2=O)NC(=O)/C(C)=C\C=C\[C@H](C)[C@H](O)[C@@H](C)[C@@H](O)[C@@H](C)[C@H](OC(C)=O)[C@@H]1C`, for which the result was inactive.

Regarding `Clc1cc(Cl)c2c(c1)N=C1CCCCCN1C2`, the molecule was called inactive.

On to `OC12N=C(c3ccccc3)SC1Cc1cc(Cl)ccc12` (stereo not given), for which the AC50 is 16.1 µM (active).

Consider `Oc1ccccc1`, for which the molecule was called inactive.

In the case of `CCCCCCCCOc1ccc(C(=O)c2ccccc2)c(O)c1`, the molecule was classed as inactive.

As for `O=C(O)Cn1c(=O)n(Cc2ccc(Br)cc2F)c(=O)c2ccc(Cl)cc21`, the molecule was called inactive.

On to `COCC(C)OCC(C)OCC(C)O` (stereo not given), for which the result was inactive.

For the molecule `CCCCCCCCOC(=O)c1cc(O)c(O)c(O)c1`, the result was inactive.

With `O=C1O[C@H]([C@@H](O)CO)C(O)=C1O`, the outcome was inactive.

`CCN(Cc1cccnc1)C(=O)c1cccc(Cl)c1[C@]1(C)C(=O)N(Cc2ccc(OC)cc2OC)c2ccc(Cl)cc21`: the AC50 was 25.3 µM (active).

As for `COc1cc(C(=O)NC2CCN(C)CC2)ccc1Nc1ncc2c(n1)N(C1CCCC1)CC(F)(F)C(=O)N2C`, the AC50 was 14.7 µM (active).

As for `CC1(C)NC(=O)N(c2ccc([N+](=O)[O-])c(C(F)(F)F)c2)C1=O`, the AC50 was 81.8 µM (active).

In the case of `Clc1ccccc1C(c1ccccc1)(c1ccccc1)n1ccnc1`, the half-maximal activity concentration (AC50) was 20.5 µM (active).

For the molecule `c1ccc2n[nH]nc2c1`, the molecule was called inactive.

Take `CCN(Cc1cccc(S(=O)(=O)O)c1)c1ccc(C(=C2C=CC(=[N+](CC)Cc3cccc(S(=O)(=O)O)c3)C=C2)c2ccccc2S(=O)(=O)[O-])cc1`: the molecule was called inactive.

In the case of `CN1C(=O)N(c2ccccc2Br)Cc2cnc(Nc3ccc4c(c3)OCC(CO)O4)nc21` (stereo not given), the call was inactive.

For `CN(C[C@@H](CC[N+]12CCC(C3CCCCC3)(CC1)CC2)c1ccc(Cl)c(Cl)c1)C(=O)c1cc(C(F)(F)F)cc(C(F)(F)F)c1`, the AC50 is 87.2 µM (active).

For `CCO[Si](CCCNC(N)=O)(OCC)OCC`, the molecule was classed as inactive.

Consider `CN1C(=O)CC[C@H]1c1cccnc1`, for which the call was inactive.

As to `c1ccc(C[n+]2cccc3ccccc32)cc1`, the concentration at half-maximal activity (AC50) is 34.6 µM (active).

Take `CC(=O)N1CCN(c2ccc(OC[C@H]3CO[C@](Cn4ccnc4)(c4ccc(Cl)cc4Cl)O3)cc2)CC1`: the AC50 was 15.4 µM (active).

As to `O=c1c(-c2ccc(O)cc2)coc2cc(O)cc(O)c12`, the outcome was inactive.

`CC1=CC(=O)/C(=C(/C)O)C(=O)O1`: the outcome was inactive.
